This note sets out measurements from PubChem BioAssay (NCI).

Structures are written as SMILES. Compounds without any hit were thinned out: in the full panel of roughly 83,000, 20% have a hit.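 Assay: single dose, 48 h. Readout: percent growth (0 = no net growth; negative = cell death). Active: <10.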 Unmarked numbers belong to inactive results. Activity calls are given as the source filed them.

The subject of this assay is MDA-MB-468 breast. As to the kind of experiment: NCI-60 one-dose screen, 48 h (100 = growth as untreated, 0 = no growth, -100 = all killed). The conditions noted are these: 10 µM unless noted.
`CCN(CC)c1ccc(/C=N/N=C(N)N)cc1`: the growth is 26%.

Regarding `Cc1nn2c(/C=C3/C(=O)Nc4ccc(Cl)cc43)c(-c3ccccc3)nc2s1`, the growth was 35.7%. For `COc1ccc([C@H]2c3[nH]c4ccccc4c3C[C@@H]3C(=O)N(C4CCN(Cc5ccccc5)CC4)CC(=O)N23)c(OC)c1`, the growth was 63.4%.

On to `CCCC(=O)CC(C)=O.CCCC(=O)CC(C)=O.[Cu]`, for which the growth is 107%. The value for `Cc1ccc(C2Oc3ccccc3C3CC(c4cccs4)=NN32)cc1` (stereo not given) was 109%; that for `COc1cc2oc(-c3cccc(NC(=O)Nc4ccc5c(c4)OCO5)c3)cc(=O)c2c(OC)c1OC` was 75.2%; that for `CC(=O)Cc1nsc(NC(=O)c2cc(-c3cc(Cl)ccc3Cl)oc2C)n1` was 100%. The value for `C=C(C)[C@@H]1CC[C@]2(C(=O)NCCCN)CC[C@]3(C)[C@H](CC[C@@H]4[C@@]5(C)CC[C@H](O)C(C)(C)[C@@H]5CC[C@]43C)[C@@H]12` was -19.9% [100 µM] (active). Under `Cc1nc2cnc(N)c(C#Cc3cncc(C(=O)Nc4ccc(Cl)c(C(F)(F)F)c4)c3)c2nc1C` stands 72.6%; under `Cc1cc(Cl)ccc1NC(=O)/C(Cl)=C1/Sc2ccccc2NC1=O`, 95.1%.

`CN1C2CCC1CN(c1cnc(C(=O)Nc3cc(F)cc4cccnc34)cn1)C2`: the growth is 13.1%. The value for `O=C(O)CCCc1ccccc1` was 109%.

Turning to `COc1ccc(/C=C2\Cc3c(Br)cccc3C2=O)c(OC)c1`, the growth is 49.6%.

Take `CCN1CCOC1C(C)C` (stereo not given): the growth was 109%. Take `Cn1c(=O)c2c(c3ccccc31)OC(N)=C(C#N)C21C(=O)c2ccccc2C1=O`: the growth was 96.4%. The value for `COc1cc2c(cc1OC)N(CCO)C1=C(C(=O)OC1)C2c1ccc(Cl)c(Cl)c1` (stereo not given) was 112%; that for `COc1cc(C[C@H]2COc3cc(O)cc(O)c3C2=O)ccc1O` was 26.2%; that for `CN(C)CC(O)c1ccc(/C=C/c2ccc(Cl)cc2)cc1` (stereo not given) was -84.4% (active).

Consider `Cc1ccccc1-n1nnc(C(=O)Nc2ccc(-c3ccccc3)cn2)c1C`, for which the growth is 4.89% [50 µM] (active). Under `O=C(NCc1ccco1)Nc1cccc2c(NC(=O)NCc3ccco3)cccc12` stands 85.7% [100 µM]; under `C#C[C@]1(O)CCC2C3CCc4cc(O)ccc4C3CC[C@@]21C` (stereo not given in full), 12.1%. The value for `CN(Cc1ccc(C(F)(F)F)cc1)CC(O)C(=O)Nc1ccc(Cl)cc1` (stereo not given) was -30.5% (active).

Consider `N=c1c2c(=O)n3c(nc2nc2sc4ccc(Cl)cc4n12)-c1ccccc1Sc1ccccc1-3`, for which the growth is 24.3%. The value for `COc1cc(/C=C2\CN(C)C/C(=C\c3cc(CN4CCCC4)c(O)c(OC)c3)C2=O)cc(CN2CCCC2)c1O` was 41.8%; that for `O=C1c2ccccc2C(=O)c2c1oc1ccc3ccccc3c21` was -10.4% (active); that for `Cc1cccc(N2CCN(C3=C(Cl)C(=O)c4ncccc4C3=O)CC2)c1` was -66.6% (active).

Turning to `Nc1c(C(=O)Nc2ccc(C(F)(F)F)cc2)sc2nc(-c3cnccn3)cc(-c3cccs3)c12`, the growth was 69.9%. Under `NC(N)=Nc1ccc(Oc2cccc(Nc3ccc(Br)c(C(F)(F)F)c3)c2)cn1` stands -80.3% (active). The value for `CCCCCCCCN(CCCCCCCC)C(=N)c1ccnc2ccccc12` was -75.5% (active); that for `O=C(/C=C/c1ccc([N+](=O)[O-])cc1)c1ccccc1` was 110%. The value for `CC(=O)c1cc(C(=O)c2ccc(Br)cc2)n2cc(C)cc(C)c12` was 89.3%; that for `Cc1ccc(NC(=O)c2sc3nc(C)c(C(=O)c4ccccc4)cc3c2N)cc1` was 79%. As for `C=C1C(=O)O[C@H]2[C@H]1CC/C(COC(=O)NCC(=O)Nc1ccc(OC)c(C(N)=O)c1O)=C\CC[C@@]1(C)O[C@@H]21`, the growth was 8.85% (active). Under `OC(Cc1cc(CC(O)(C(F)(F)F)C(F)(F)F)nc(CC(O)(C(F)(F)F)C(F)(F)F)c1)(C(F)(F)F)C(F)(F)F` stands -37% (active). Under `C[C@H]1[C@H]2C3=CC[C@@H]4[C@@]5(C)C/C(=C/c6ccncc6)C(=O)C(C)(C)[C@@H]5CC[C@@]4(C)[C@]3(C)CC[C@@]2(C(=O)N2CCN(C)CC2)CC[C@@H]1C` stands 41.1%. Under `COc1ccc(-c2cn3c(-c4ccc(OC)cc4)cnc3c(Oc3ccc4c(C)cc(=O)oc4c3)n2)cc1` stands 43.9%. As to `CCC(=O)Oc1ccc(/C(=C(\C)c2ccccc2)c2ccc(OCCN(CC)CC)cc2)cc1`, the growth is 82.4%. The value for `N#C/C(=C\c1ccc(C(F)(F)F)cc1)c1cc2ccccc2[nH]1` was 96.9%; that for `O=Nc1c(-c2c(O)[nH]c3ncccc23)[nH]c2ccccc12` was 28.4%.

For the compound `Cn1cc(-c2csc(-c3cn(C)c4ncccc34)n2)c2cc(Br)cnc21`, the growth was -28.4% (active).
